Experimental data: the supplement of paper PMC6555819

Experiments:
Assay in all cases: PBM binding z-score (relative to random genomic background probes); higher = stronger binding; sequences stand for … in GC…GCGATTGACAGCGTAGAATGAAGG
[1] = test system: PPARg:RXRa DBDmut IVT, anti-RXR (DBD mutation: RXRa K156A/R161A, NR concentration 270 nM, RXRa partner concentration 90 nM)
How it was run: (§1)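 Binding z-scores take random background probes as their reference. They come from custom Agilent 4×180K protein-binding microarrays incubated 1 h with ligand-free nuclear receptor dimers, with antibodies against each partner (one per run) detecting binding. Scanned fluorescence was regression-normalized.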

[2] = test system: PPARg:RXRa IVT, anti-PPARg (NR concentration 270 nM, RXRa partner concentration 90 nM)
How it was run: as §1

[3] = test system: PPARg DBDmut:RXRa IVT, anti-PPARg (DBD mutation: PPARg1 K132A/R137A, NR concentration 270 nM, RXRa partner concentration 90 nM)
How it was run: as §1

[4] = test system: PPARg DBDmut IVT, anti-PPARg (DBD mutation: PPARg1 K132A/R137A, NR concentration 270 nM)
How it was run: as §1

[5] = test system: PPARg homodimer (NR concentration 180 nM)
How it was run: as §1

[6] = test system: PXR homodimer (NR concentration 270 nM)
How it was run: as §1

[7] = test system: RARa:RXR (NR concentration 270 nM, RXRa partner concentration 90 nM)
How it was run: as §1

[8] = test system: RARa homodimer (NR concentration 270 nM)
How it was run: as §1

[9] = test system: RARb homodimer (NR concentration 270 nM)
How it was run: as §1

[10] = test system: RARg homodimer (NR concentration 270 nM)
How it was run: as §1

[11] = test system: RXRa DBDmut IVT, anti-RXR (DBD mutation: RXRa K156A/R161A, NR concentration 90 nM)
How it was run: as §1

[12] = test system: THRa:RXRa (NR concentration 90 nM, RXRa partner concentration 90 nM)
How it was run: as §1

[13] = test system: THRa homodimer (NR concentration 90 nM)
How it was run: as §1

[14] = test system: VDR homodimer (NR concentration 270 nM)
How it was run: as §1

[15] = test system: RARb:RXRa (NR concentration 270 nM, RXRa partner concentration 90 nM)
How it was run: as §1

[16] = test system: RXRa homodimer (NR concentration 180 nM)
How it was run: as §1

[17] = test system: PXR:RXRa (NR concentration 270 nM, RXRa partner concentration 90 nM)
How it was run: as §1

[18] = test system: RARg:RXRa (NR concentration 270 nM, RXRa partner concentration 90 nM)
How it was run: as §1

[19] = test system: VDR:RXRa (NR concentration 270 nM, RXRa partner concentration 90 nM)
How it was run: as §1

Sequence | PBM binding z-score [1] | PBM binding z-score [2] | PBM binding z-score [3] | PBM binding z-score [4] | PBM binding z-score [5] | PBM binding z-score [6] | PBM binding z-score [7] | PBM binding z-score [8] | PBM binding z-score [9] | PBM binding z-score [10] | PBM binding z-score [11] | PBM binding z-score [12] | PBM binding z-score [13] | PBM binding z-score [14] | PBM binding z-score [15] | PBM binding z-score [16] | PBM binding z-score [17] | PBM binding z-score [18] | PBM binding z-score [19]
TCTCGGAGGTCACGAAGGTCAGAGCTTTCCAGAG | 4.48 | 6.17 | 0.14 | -0.128 | 4.35 | 9.02 | 6.63 | 1.11 | 5.66 | 8.12 | 3.05 | 4.64 | 2.29 | 5.14 |  |  |  |  | 
CGTCCAAGGTCAATGCGAGGTCAGTGAAAGCATT | 3.2 | 4.05 | 0.262 | -0.0151 | 6.13 | 4.68 |  | 1.33 | 5.27 | 6.95 | 3.59 |  | 4.23 | 4.73 | 5.4 | 6.15 |  |  | 
ATTTGTAGGTTAGGGTCATTCAGAAAGTAGGGAA | 5.45 | 5.62 |  | 3.63 | 4.01 | 3.09 | 5.22 | 4.03 | 3.88 | 3.72 | 2.82 | 4.17 | 3.71 | 4.56 | 3.86 | 5.6 | 4.55 | 4.4 | 4.81
ATATGTAGGTTACATGCGGGTCATTCAGGCTATG | 7.67 | 7.33 | 2.78 | 2.03 | 1.57 | 1.11 | 3.24 | 0.618 | 2.51 | 2.18 | 0.745 | 2.85 | 0.633 | 2.05 | 2.01 | 3.16 |  |  | 
ATATTTAGGTTAGGGTCATTCAGAAAGTAGGGAA | 5.81 | 5.68 |  | 3.04 | 4.04 | 2.43 | 4.64 | 4.29 | 3.47 | 3.55 | 2.76 | 4.2 | 3.85 | 4.22 | 3.73 | 4.71 | 4.34 | 4.06 | 4.6
ATATGTAGGTTAGGGTGATTCAGAAAGTAGGGAA | 6.7 | 6.39 |  | 1.41 | 2.93 | 1.31 | 1.3 | 1.25 | 1.48 | 0.813 | 0.979 | 2 | 1.65 | 0.713 | 1.38 | 1.02 | 1.04 | 0.779 | 1.09
TGAATGAGGTTAAAGGTCAGGGAACGTGGCGTCG | 3.7 | 6.46 | 1.94 | 1.25 | 5.36 | 1.01 |  | 3.29 | 4.57 | 5.51 | 1.87 | 4.33 | 1.94 | 2.81 | 5.08 |  |  | 7.13 | 
CGTCCAAGGTCAAAGGTCACTGAAGAGATGACGG | 4.24 | 6.37 | 2.37 | 1.21 | 2.49 | 2.15 | 9 | 3.47 | 5.74 | 8.6 | 4.13 | 4.9 | 3.25 | 4.21 | 5.96 | 10.1 |  |  | 
CGAACTAGGTCAAAGGACAGCGAAAGGCGACGTA | 8.31 | 8.46 |  | 0.805 | 1.59 | -0.642 | 2.66 | 0.165 | 3.05 | 4.72 | 1.85 | 2.46 | 0.406 | 0.311 | 3.93 | 3.19 | 1.22 | 4.13 | 1.47
ATATGTAGGTTCGGGTCATTCAGAAAGTAGGGAA | 3.06 | 4.01 |  | 1.7 | 2.61 | 1.57 | 3.97 | 1.72 | 2.51 | 2.25 | 2.71 | 3.7 | 2.82 | 4 | 2.5 | 3.45 | 3.53 | 2.82 | 3.72
ATATGCAGGTTAGGGTCATTCAGAAAGTAGGGAA | 2.72 | 3.16 |  | 1.24 | 2.85 | 1.51 | 4.9 | 1.16 | 3.2 | 3.17 | 2.15 | 3.89 | 2.86 | 3.64 | 3.4 | 5.23 | 4.28 | 4 | 4.26
CCGACGGGGGCAGAAAGGTTACCATACCATCCGG | 0.901 | 2.55 | 3.18 | 2.71 | 2.43 | 2.06 | 3.91 | 0.566 | 3.29 | 3.58 | 1.16 | 2.99 | 0.6 | 2.21 |  | 3.31 |  | 4.2 | 
CGAACTAGGTAAAAGGACAGTGAAAGGCGACGTA | 5.32 | 4.9 |  | 0.0504 | 0.371 | -0.442 | -0.202 | -0.518 | 1.17 | 0.964 | -0.478 | 0.444 | -0.377 | -0.349 | 1.09 | 0.114 | -0.425 | 0.486 | -0.189
CGAACTAGGTCAAAGGACAGAGAAAGGCGACGTA | 8.13 | 8.31 |  | 4.05 | 1.87 | -0.306 | 2.31 | 0.114 | 2.7 | 4.46 | 1.73 | 2.44 | 0.0564 | 0.391 | 3.88 | 3.38 | 1.26 | 4.29 | 1.54
ATATGTGGGTTAGGGTCATTCAGAAAGTAGGGAA | 6.19 | 6.44 |  | 2.69 | 4.09 | 3.66 | 5.02 | 3.33 | 3.67 | 3.23 | 2.95 | 4.42 | 4.11 | 4.92 | 3.45 | 5.55 | 5.1 | 4.16 | 4.97
CGAACTAGGTCAAAGGACAGTCAAAGGCGACGTA | 8.1 | 8.4 |  | 2.46 | 1.64 | -0.21 | 2.49 | 0.35 | 3.04 | 4.5 | 1.74 | 2.54 | 0.161 | 0.43 | 3.87 | 3.05 | 1.39 | 4.11 | 1.69
